From PubChem BioAssay AID1159580 (chemical genetic matrix, 2015)
Several values for one entry are separate records, joined by “and”; a condition that tells them apart may be missing. Equal entries are not always repeated. Among all 5,500 compounds or so, about 2,000 (36%) were called active. Roughly 18% stayed inconclusive and do not appear here. Rule as the data show it: active = normalized growth mostly below about 0.91 (no sharp cut-off); inconclusive = no clear call, values can overlap the other calls; inactive = mostly above about 0.92. This is one part of the list.

Test: chemical genetic growth profiling, strain panel (AID 1159580);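 also: tested at 20 µM; growth read once vehicle control cultures reached saturation at 30 °C; 1 = growth at the plate median or of vehicle wells; lower values mean less growth of the strain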
Settings: S. cerevisiae deletion strains, growth OD

Measured: normalized growth

C=C1C2CC[C@@]3(C)[C@H](c4ccoc4)OC(=O)C[C@]13O[C@H]1CC(=O)C(C)(C)[C@H](C(O)C(=O)OC)[C@@]21C (some centres undefined)
inactive: locus YAL021C, strain ccr4, stronger effect = lower value 1.06 | locus YAL026C, strain drs2, stronger effect = lower value 0.995 | locus YAL030W, strain snc1, stronger effect = lower value 0.995 | locus YBL061C, strain skt5, stronger effect = lower value 0.985 | locus YBR009C, strain hhf1, stronger effect = lower value 1.05 | locus YBR021W, strain FUR4, stronger effect = lower value 0.993 | locus YBR023C, strain chs3, stronger effect = lower value 1.01 | locus YBR171W, strain sec66, stronger effect = lower value 0.994 | locus YBR229C, strain ROT2, stronger effect = lower value 1 | locus YBR231C, strain swc5, stronger effect = lower value 0.993 | locus YBR279W, strain paf1, stronger effect = lower value 1 | locus YCL011C, strain gbp2, stronger effect = lower value 1.02 | locus YCL016C, strain dcc1, stronger effect = lower value 1.01 | locus YCL029C, strain bik1, stronger effect = lower value 1.01 | locus YCL061C, strain MRC1, stronger effect = lower value 1 | locus YCL069W, strain vba3, stronger effect = lower value 0.997 | locus YCR088W, strain abp1, stronger effect = lower value 0.999 | locus YDL005C, strain med2, stronger effect = lower value 0.989 | locus YDL035C, strain GPR1, stronger effect = lower value 1.01 | locus YDL040C, strain nat1, stronger effect = lower value 0.998 | locus YDL074C, strain BRE1, stronger effect = lower value 1.02 | locus YDL101C, strain DUN1, stronger effect = lower value 1.01 | locus YDL134C, strain PPH21, stronger effect = lower value 1.01 | locus YDL185W, strain tfp1, stronger effect = lower value 1.01 | locus YDL192W, strain arf1, stronger effect = lower value 1.01 | locus YDR001C, strain nth1, stronger effect = lower value 1.02 | locus YDR069C, strain doa4, stronger effect = lower value 0.99 | locus YDR101C, strain arx1, stronger effect = lower value 0.994 | locus YDR137W, strain rgp1, stronger effect = lower value 0.959 | locus YDR159W, strain sac3, stronger effect = lower value 0.995 | locus YDR162C, strain NBP2, stronger effect = lower value 1.02 | locus YDR195W, strain ref2 0.961 | locus YDR297W, strain sur2, stronger effect = lower value 1.02 | locus YDR318W, strain mcm21, stronger effect = lower value 1.01 | locus YDR334W, strain swr1, stronger effect = lower value 0.997 | locus YDR335W, strain msn5, stronger effect = lower value 1.01 | locus YDR388W, stronger effect = lower value 1.01 | locus YDR392W, strain spt3, stronger effect = lower value 0.958 | locus YDR502C, strain sam2, stronger effect = lower value 1.02 | locus YEL003W, strain gim4, stronger effect = lower value 1 | locus YEL037C, strain rad23, stronger effect = lower value 1 | locus YEL061C, strain CIN8 (second series), stronger effect = lower value 0.996 | locus YER015W, strain faa2, stronger effect = lower value 1 | locus YER016W, strain bim1, stronger effect = lower value 0.997 | locus YER110C, stronger effect = lower value 1.01 | locus YER111C, strain swi4, stronger effect = lower value 0.994 | locus YER155C, strain BEM2 (second series), stronger effect = lower value 0.983 | locus YER155C, strain BEM2, stronger effect = lower value 0.994 | locus YER167W, strain BCK2, stronger effect = lower value 1.01 | locus YFR010W, strain ubp6, stronger effect = lower value 0.976 | locus YGL078C, strain dbp3, stronger effect = lower value 1.02 | locus YGL086W, strain mad1, stronger effect = lower value 1.01 | locus YGL167C, strain pmr1, stronger effect = lower value 1 | locus YGL173C, strain kem1, stronger effect = lower value 1 | locus YGL227W, strain vid30, stronger effect = lower value 0.991 | locus YGL240W, strain doc1, stronger effect = lower value 0.989 | locus YGL248W, strain PDE1, stronger effect = lower value 1.01 | locus YGL253W, strain hxk2, stronger effect = lower value 0.99 | locus YGR078C, strain PAC10, stronger effect = lower value 1.01 | locus YGR135W, strain pre9, stronger effect = lower value 1.02 | locus YGR252W, strain gcn5, stronger effect = lower value 1.01 | locus YHR013C, strain ard1, stronger effect = lower value 1.01 | locus YHR027C, strain rpn1, stronger effect = lower value 0.991 | locus YHR030C, strain SLT2, stronger effect = lower value 0.963 | locus YHR079C, strain IRE1 (second series), stronger effect = lower value 1.01 | locus YHR079C, strain IRE1, stronger effect = lower value 0.98 | locus YHR094C, strain hxt1, stronger effect = lower value 1.02 | locus YHR129C, strain ARP1, stronger effect = lower value 1 | locus YHR142W, strain chs7, stronger effect = lower value 1.01 | locus YHR200W, strain rpn10, stronger effect = lower value 1.02 | locus YIL066C, strain RNR3, stronger effect = lower value 1.02 | locus YIL073C, strain SPO22, stronger effect = lower value 1.03 | locus YIL125W, strain kgd1, stronger effect = lower value 1 | locus YIR030C, strain dcg1, stronger effect = lower value 1.01 | locus YJL092W, strain hpr5, stronger effect = lower value 1 | locus YJL095W, strain BCK1 (second series), stronger effect = lower value 1.01 | locus YJL095W, strain BCK1, stronger effect = lower value 1.02 and 0.96 | locus YJL115W, strain asf1, stronger effect = lower value 0.995 | locus YJL129C, strain trk1, stronger effect = lower value 0.976 | locus YJL134W, strain LCB3, stronger effect = lower value 1.01 | locus YJL154C, strain vps35, stronger effect = lower value 0.995 | locus YJL164C, strain tpk1, stronger effect = lower value 1.03 | locus YJL166W, strain qcr8, stronger effect = lower value 1.02 | locus YJL168C, strain set2, stronger effect = lower value 1.01 | locus YJL187C, strain SWE1 (second series), stronger effect = lower value 1.01 | locus YJL187C, strain SWE1, stronger effect = lower value 1 | locus YJR043C, strain POL32, stronger effect = lower value 0.999 | locus YJR066W, strain TOR1, stronger effect = lower value 0.932 | locus YJR075W, strain HOC1, stronger effect = lower value 1.01 | locus YKL009W, strain mrt4, stronger effect = lower value 0.992 | locus YKL068W, stronger effect = lower value 1.01 | locus YKL085W, strain MDH1 (second series), stronger effect = lower value 1.01 | locus YKL085W, strain MDH1, stronger effect = lower value 1.01 | locus YKL160W, strain elf1, stronger effect = lower value 1.02 | locus YKL190W, strain CNB1, stronger effect = lower value 1 | locus YKR001C, strain vps1, stronger effect = lower value 1.01 | locus YKR026C, strain gcn3, stronger effect = lower value 0.994 | locus YKR091W, strain srl3, stronger effect = lower value 1 | locus YLL001W, strain dnm1, stronger effect = lower value 0.969 | locus YLL026W, stronger effect = lower value 1 | locus YLL041C, strain sdh2, stronger effect = lower value 1 | locus YLR027C, strain aat2, stronger effect = lower value 0.983 | locus YLR039C, strain RIC1, stronger effect = lower value 1.05 | locus YLR058C, strain SHM2, stronger effect = lower value 1.02 | locus YLR102C, strain apc9, stronger effect = lower value 1.01 | locus YLR113W, strain HOG1, stronger effect = lower value 1.01 | locus YLR221C, strain rsa3, stronger effect = lower value 0.976 | locus YLR258W, strain gsy2, stronger effect = lower value 1.01 | locus YLR262C, strain YPT6 (second series), stronger effect = lower value 1.01 | locus YLR262C, strain YPT6, stronger effect = lower value 1.02 | locus YLR268W, strain sec22, stronger effect = lower value 1 | locus YLR320W, strain mms22, stronger effect = lower value 0.982 | locus YLR342W, strain FKS1 (second series), stronger effect = lower value 0.996 | locus YLR342W, strain FKS1, stronger effect = lower value 0.99 | locus YLR357W, strain rsc2, stronger effect = lower value 0.975 | locus YLR370C, strain arc18, stronger effect = lower value 1.01 | locus YLR371W, strain rom2, stronger effect = lower value 1.02 | locus YLR384C, strain iki3, stronger effect = lower value 0.984 | locus YLR418C, strain cdc73, stronger effect = lower value 1.02 | locus YML016C, strain PPZ1, stronger effect = lower value 1.01 | locus YML032C, strain rad52, stronger effect = lower value 1.01 | locus YML120C, strain ndi1, stronger effect = lower value 1.01 | locus YML124C, strain tub3, stronger effect = lower value 1.01 | locus YMR058W, strain fet3, stronger effect = lower value 0.99 | locus YMR078C, strain ctf18, stronger effect = lower value 1.02 | locus YMR125W, strain sto1, stronger effect = lower value 0.983 | locus YMR129W, stronger effect = lower value 0.998 | locus YMR205C, strain PFK2, stronger effect = lower value 1.03 | locus YMR223W, strain ubp8, stronger effect = lower value 1.01 | locus YMR231W, strain pep5, stronger effect = lower value 0.998 | locus YMR307W, strain GAS1, stronger effect = lower value 1.01 | locus YNL067W, strain RPL9B, stronger effect = lower value 1.01 | locus YNL071W, strain lat1, stronger effect = lower value 1.02 | locus YNL128W, strain TEP1, stronger effect = lower value 1.01 | locus YNL153C, strain GIM3, stronger effect = lower value 1.01 | locus YNL183C, strain NPR1, stronger effect = lower value 0.945 | locus YNL209W, strain ssb2, stronger effect = lower value 1.01 | locus YNL233W, strain BNI4, stronger effect = lower value 1 | locus YNL248C, strain rpa49, stronger effect = lower value 0.959 | locus YNL250W, strain rad50, stronger effect = lower value 1 | locus YNL271C, strain bni1, stronger effect = lower value 1.01 | locus YNL298W, strain CLA4, stronger effect = lower value 1.01 | locus YNL307C, strain MCK1, stronger effect = lower value 1.02 | locus YNL322C, strain KRE1 (second series), stronger effect = lower value 1 | locus YNR049C, strain mso1, stronger effect = lower value 0.995 | locus YNR052C, strain pop2, stronger effect = lower value 1.01 | locus YOL006C, strain TOP1, stronger effect = lower value 1.03 | locus YOL012C, strain htz1 1.49 | locus YOL147C, strain pex11, stronger effect = lower value 1.01 | locus YOR001W, strain rrp6, stronger effect = lower value 0.953 | locus YOR061W, strain CKA2, stronger effect = lower value 1.01 | locus YOR069W, strain VPS5, stronger effect = lower value 1.01 | locus YOR070C, strain gyp1, stronger effect = lower value 0.99 | locus YOR080W, strain dia2, stronger effect = lower value 1 | locus YOR083W, strain WHI5, stronger effect = lower value 1.04 | locus YOR106W, strain vam3, stronger effect = lower value 1.02 | locus YOR136W, strain idh2, stronger effect = lower value 1.01 | locus YOR144C, strain elg1, stronger effect = lower value 1 | locus YOR184W, strain ser1, stronger effect = lower value 1.02 | locus YOR231W, strain MKK1, stronger effect = lower value 0.983 | locus YOR265W, strain rbl2, stronger effect = lower value 1.01 | locus YOR270C, strain vph1, stronger effect = lower value 0.995 | locus YOR290C, strain snf2, stronger effect = lower value 1.03 | locus YOR316C, strain cot1, stronger effect = lower value 1.01 | locus YPL051W, strain arl3, stronger effect = lower value 0.984 | locus YPL078C, strain atp4, stronger effect = lower value 1.02 | locus YPL106C, strain sse1, stronger effect = lower value 1.05 | locus YPL240C, strain hsp82, stronger effect = lower value 0.998 | locus YPL256C, strain CLN2, stronger effect = lower value 0.981 | locus YPR119W, strain clb2, stronger effect = lower value 1.01 | locus YPR141C, strain kar3, stronger effect = lower value 1 | locus YPR163C, strain tif3, stronger effect = lower value 1.01 | locus YPR167C, strain met16, stronger effect = lower value 1.01 | strain wtn01, stronger effect = lower value 1
